# Target: C1orf115
# Assay: pooled miR-30 sensor sort-seq; sequence = guide strand
# Details: shRNA
# Further: reference of the scale not given here.
row,Sequence,sensor-assay potency score (higher = more potent)
1,TGACTCTAGTAACATCCTCTTC,-1.03
2,TCGTCCGCCGCGCTCGTCCCGC,-1.58
3,TTGCAGGCCGATGACCACGTAG,-1.3
4,TACTTCTTCAGCTTCCTCCGGT,0.808
5,TTCTGCTGCACACCCACACTGC,-0.976

# Target: C1orf131
# Assay: as above
# Details: shRNA
row,Sequence,sensor-assay potency score (higher = more potent)
1,TTTTTCTTGAAAATATCTGTTT,-0.422
2,TTCTTTATGATCTTCTTCTGTT,-0.273
3,TTTGGATTTCCTGTCCTCCTGT,0.0328
4,TTTCTTGATATCAACTGGGCTC,-0.367
5,TTATGATCTTCTTCTGTTCTGT,-0.0808
6,TTTAATGTAAACTACTAGCATT,-0.73
7,TTGAATTTTCCAACCTGTCCAA,0.318
8,TAACCCGTGATACCAAACCGGT,-1.37
9,TTGTAATTCACATAACTCTTTT,-0.919
10,TTCTGTACCTCCAAAGTCGTAA,-0.764
11,TAAATTACTAGATTCTTGGTTC,0.886
12,TATTTTCTTGATATCAACTGGG,0.559
